Experimental data taken from PubChem BioAssay (NCI).
Compounds without any hit were thinned out: in the full panel of roughly 83,000, 20% have a hit.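 A percent growth of 40 corresponds to 60% growth inhibition; 0 means no net growth; -100 means all cells died. Active threshold: below 10.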 Activity calls are given as the source filed them.

What was measured:
Assay in all cases: NCI-60 one-dose screen, 48 h (100 = growth as untreated, 0 = no growth, -100 = all killed)
Conditions in all cases: 10 µM unless noted
NCI-H23 lung = tested on: NCI-H23 lung
NCI-H226 lung = tested on: NCI-H226 lung
NCI-H322M lung = tested on: NCI-H322M lung
HOP-62 NSCLC = tested on: HOP-62 NSCLC
NCI-H460 lung = tested on: NCI-H460 lung
HOP-92 NSCLC = tested on: HOP-92 NSCLC
NCI-H522 lung = tested on: NCI-H522 lung
A549/ATCC NSCLC = tested on: A549/ATCC NSCLC
COLO 205 colon = tested on: COLO 205 colon
DU-145 prostate = tested on: DU-145 prostate
K-562 leukemia = tested on: K-562 leukemia
MALME-3M melanoma = tested on: MALME-3M melanoma
MDA-MB-231 breast = tested on: MDA-MB-231 breast
RXF 393 renal = tested on: RXF 393 renal
SF-268 CNS = tested on: SF-268 CNS
SF-295 CNS = tested on: SF-295 CNS
SF-539 CNS = tested on: SF-539 CNS
UACC-257 melanoma = tested on: UACC-257 melanoma
M14 melanoma = tested on: M14 melanoma
786-0 renal = tested on: 786-0 renal

Measured: growth

O=C1CS/C(=N\Nc2cc(=O)[nH]c3ccccc23)N1c1ccccc1
inactive: NCI-H23 lung 96.4% | NCI-H226 lung 95.6% | NCI-H322M lung 99.3% | HOP-62 NSCLC 86.6% | NCI-H460 lung 100% | HOP-92 NSCLC 65.1% | NCI-H522 lung 76.2% | A549/ATCC NSCLC 97.2% | COLO 205 colon 105% | DU-145 prostate 111% | K-562 leukemia 86.8% | MALME-3M melanoma 96.9% | MDA-MB-231 breast 78.3% | RXF 393 renal 95.6% | SF-268 CNS 86.1% | SF-295 CNS 96.8% | SF-539 CNS 93% | UACC-257 melanoma 99.9% | M14 melanoma 104%

O=C(NNC(=S)Nc1ccccc1)c1cc2ccc1CCc1ccc(cc1)CC2
inactive: NCI-H23 lung 74.8% | NCI-H226 lung 78.9% | NCI-H322M lung 77.7% | HOP-62 NSCLC 64.7% | NCI-H460 lung 36.9% | HOP-92 NSCLC 48.8% | NCI-H522 lung 76% | A549/ATCC NSCLC 59.2% | COLO 205 colon 77% | DU-145 prostate 77.5% | K-562 leukemia 43.4% | MALME-3M melanoma 74.8% | MDA-MB-231 breast 77.2% | RXF 393 renal 83.7% | SF-268 CNS 76.6% | SF-295 CNS 49.5% | SF-539 CNS 82.9% | UACC-257 melanoma 85.8% | M14 melanoma 56%

O=[N+]([O-])c1cccc(-c2nc3sccn3c2-c2ccnc(NCCCNS(=O)(=O)c3ccc(Cl)cc3)n2)c1
inactive: NCI-H23 lung 42.8% | NCI-H226 lung 44.2% | NCI-H322M lung 78.5% | HOP-62 NSCLC 84% | NCI-H460 lung 57.4% | HOP-92 NSCLC 67.2% | NCI-H522 lung 28.4% | 786-0 renal 78.7% | COLO 205 colon 49.2% | DU-145 prostate 64.2% | K-562 leukemia 26.6% | MALME-3M melanoma 62.8% | MDA-MB-231 breast 70.8% | RXF 393 renal 77.9% | SF-268 CNS 69.7% | SF-295 CNS 37.2% | SF-539 CNS 84.9% | UACC-257 melanoma 47.7% | M14 melanoma 47%

CCOC(=O)c1cc(C(=O)c2cc(OC)c(OC)c(OC)c2)n2c1ccc1ccccc12
active: NCI-H522 lung 2.76% | COLO 205 colon -6.61% | RXF 393 renal -9.46% | SF-539 CNS -13.4%
inactive: NCI-H23 lung 50.2% | NCI-H226 lung 64.7% | NCI-H322M lung 43.1% | HOP-62 NSCLC 21.6% | NCI-H460 lung 14.9% | HOP-92 NSCLC 39.1% | A549/ATCC NSCLC 34.4% | DU-145 prostate 22.1% | K-562 leukemia 12.3% | MALME-3M melanoma 19.9% | MDA-MB-231 breast 49.8% | SF-268 CNS 49.6% | SF-295 CNS 22.4% | UACC-257 melanoma 63.6% | M14 melanoma 10.7%

Nc1ccc(C(=O)CSc2nc3ccccc3[nH]2)cc1
inactive: NCI-H23 lung 98.4% | NCI-H226 lung 108% | NCI-H322M lung 108% | HOP-62 NSCLC 111% | NCI-H460 lung 106% | HOP-92 NSCLC 116% | NCI-H522 lung 101% | 786-0 renal 93.5% | COLO 205 colon 120% | DU-145 prostate 103% | K-562 leukemia 103% | MALME-3M melanoma 107% | MDA-MB-231 breast 105% | RXF 393 renal 110% | SF-268 CNS 99.4% | SF-295 CNS 98.1% | SF-539 CNS 104% | UACC-257 melanoma 107% | M14 melanoma 108%

C=C[C@@H]1C[C@H](O)Cc2c(C)cc(C)cc2N1
inactive: NCI-H23 lung 97.6% | NCI-H226 lung 104% | NCI-H322M lung 117% | HOP-62 NSCLC 91.5% | NCI-H460 lung 102% | HOP-92 NSCLC 75.1% | NCI-H522 lung 101% | 786-0 renal 98.8% | COLO 205 colon 106% | DU-145 prostate 102% | K-562 leukemia 92% | MALME-3M melanoma 103% | MDA-MB-231 breast 101% | RXF 393 renal 108% | SF-268 CNS 97.5% | SF-295 CNS 91.9% | SF-539 CNS 92.3% | UACC-257 melanoma 97.6% | M14 melanoma 98.9%

Cc1ccc2[nH]c(=O)c3c(c2c1)Oc1ncn2nc(-c4ccco4)nc2c1C3c1ccc(Cl)cc1 (stereo not drawn)
inactive: NCI-H23 lung 93.3% | NCI-H226 lung 92.4% | NCI-H322M lung 96.1% | HOP-62 NSCLC 92.1% | NCI-H460 lung 99.9% | HOP-92 NSCLC 78.5% | NCI-H522 lung 89.5% | A549/ATCC NSCLC 96.7% | COLO 205 colon 109% | DU-145 prostate 98.5% | K-562 leukemia 93.2% | MALME-3M melanoma 96.3% | MDA-MB-231 breast 89.4% | RXF 393 renal 93.2% | SF-268 CNS 91.8% | SF-295 CNS 95.9% | SF-539 CNS 89.8% | UACC-257 melanoma 95.5% | M14 melanoma 100%

Nc1nc(=O)c2ccccc2s1
inactive: NCI-H23 lung 109% | NCI-H226 lung 112% | NCI-H322M lung 108% | HOP-62 NSCLC 98.2% | NCI-H460 lung 115% | HOP-92 NSCLC 94.5% | NCI-H522 lung 122% | 786-0 renal 103% | COLO 205 colon 107% | DU-145 prostate 124% | K-562 leukemia 122% | MALME-3M melanoma 110% | MDA-MB-231 breast 109% | RXF 393 renal 118% | SF-268 CNS 113% | SF-295 CNS 105% | UACC-257 melanoma 118% | M14 melanoma 107%

O=c1ccn(C2CC(O)C(O)C(CO)O2)c(=O)[nH]1 (stereo not drawn)
inactive: NCI-H23 lung 110% | NCI-H226 lung 142% | NCI-H322M lung 131% | HOP-62 NSCLC 107% | NCI-H460 lung 124% | HOP-92 NSCLC 121% | NCI-H522 lung 148% | 786-0 renal 109% | COLO 205 colon 113% | DU-145 prostate 121% | K-562 leukemia 109% | MALME-3M melanoma 112% | MDA-MB-231 breast 116% | RXF 393 renal 245% | SF-268 CNS 122% | SF-295 CNS 112% | SF-539 CNS 107% | UACC-257 melanoma 112% | M14 melanoma 105%

COc1cc(Nc2nc(N[C@H]3CCCC[C@@H]3N)nc3cc[nH]c(=O)c23)cc(OC)c1
inactive: NCI-H23 lung 30.2% | HOP-62 NSCLC 47.6% | NCI-H460 lung 27.6% | 786-0 renal 40.4% | COLO 205 colon 18.8% | DU-145 prostate 41.7% | K-562 leukemia 24.6% | MALME-3M melanoma 91.6% | MDA-MB-231 breast 38.4% | RXF 393 renal 10.9% | SF-268 CNS 48.1% | M14 melanoma 40.2%
active: NCI-H226 lung -13.5% | NCI-H322M lung 9.42% | HOP-92 NSCLC -10.1% | NCI-H522 lung -9.29% | SF-539 CNS -3.04% | UACC-257 melanoma 7.33%

C=CCn1cc(-c2nc3ccccc3s2)c2cc(-c3ccc4c5c(cccc35)C(=O)N(CCN3CCNCC3)C4=O)ccc21
inactive: NCI-H23 lung 86.3% | NCI-H226 lung 63.9% | NCI-H322M lung 97.5% | HOP-62 NSCLC 82.7% | NCI-H460 lung 89% | HOP-92 NSCLC 72.1% | NCI-H522 lung 92.4% | A549/ATCC NSCLC 85% | COLO 205 colon 107% | DU-145 prostate 101% | MALME-3M melanoma 55.2% | MDA-MB-231 breast 60.5% | RXF 393 renal 93.2% | SF-268 CNS 89.9% | SF-295 CNS 101% | SF-539 CNS 91.1% | UACC-257 melanoma 102% | M14 melanoma 82%
active: K-562 leukemia -51.9%

S=c1[nH]nc(-c2cc3ccc2CCc2ccc(cc2)CC3)n1C1CC1
inactive: NCI-H23 lung 97.8% | NCI-H226 lung 108% | NCI-H322M lung 105% | HOP-62 NSCLC 104% | NCI-H460 lung 103% | HOP-92 NSCLC 96.1% | NCI-H522 lung 89.6% | A549/ATCC NSCLC 108% | COLO 205 colon 113% | DU-145 prostate 108% | K-562 leukemia 97.9% | MALME-3M melanoma 97% | MDA-MB-231 breast 99.5% | RXF 393 renal 105% | SF-268 CNS 103% | SF-295 CNS 93.8% | SF-539 CNS 98% | UACC-257 melanoma 105% | M14 melanoma 97.8%

CN1CCN(Cc2ccc(NC(=O)c3nc4ccc5[nH]ncc5c4c4c3CCC4)cc2C(F)(F)F)CC1
active: NCI-H322M lung -50.9% | HOP-62 NSCLC -78.7% | NCI-H460 lung -84.2% | NCI-H522 lung -71.1% | 786-0 renal -96.5% | COLO 205 colon -43% | DU-145 prostate -90.1% | K-562 leukemia -46.6% | MALME-3M melanoma -55% | MDA-MB-231 breast -84.3% | SF-539 CNS -96% | UACC-257 melanoma -64.5% | M14 melanoma -84.5%
inactive: NCI-H23 lung 19.2% | NCI-H226 lung 73.9% | HOP-92 NSCLC 65.5% | RXF 393 renal 67.9% | SF-268 CNS 98.2% | SF-295 CNS 99.8%

COc1cc(C(=O)/C=C/c2ccc3nc(-c4cc(F)cc(F)c4)sc3c2)cc(OC)c1OC
inactive: NCI-H23 lung 99.3% | NCI-H226 lung 120% | NCI-H322M lung 93% | HOP-62 NSCLC 92.3% | NCI-H460 lung 110% | HOP-92 NSCLC 83.4% | NCI-H522 lung 97.4% | 786-0 renal 93.4% | COLO 205 colon 115% | DU-145 prostate 112% | K-562 leukemia 100% | MALME-3M melanoma 86.6% | MDA-MB-231 breast 84.2% | RXF 393 renal 110% | SF-268 CNS 97.3% | SF-295 CNS 94.2% | SF-539 CNS 92.4% | UACC-257 melanoma 103% | M14 melanoma 97.1%

O=C(Nc1ccncc1)C(=O)c1cn(S(=O)(=O)c2ccc(Cl)cc2)c2ccccc12
active: NCI-H522 lung -2.79% | SF-539 CNS 9.27%
inactive: NCI-H23 lung 30.7% | NCI-H226 lung 78.3% | NCI-H322M lung 80.6% | HOP-62 NSCLC 31.4% | NCI-H460 lung 71.9% | HOP-92 NSCLC 32.8% | 786-0 renal 34.9% | COLO 205 colon 106% | DU-145 prostate 27.7% | K-562 leukemia 22.2% | MALME-3M melanoma 31.7% | MDA-MB-231 breast 45.7% | RXF 393 renal 25% | SF-268 CNS 41.8% | SF-295 CNS 13.1% | UACC-257 melanoma 75.9% | M14 melanoma 17.7%
